In the library only some 2.6% were active in any assay of this set; here they are far more common.
Rce1 inh: blocks yeast Ras-converting enzyme; Q03530; yeast membranes, quenched prenylated peptide cleavage fluorescence; calls only; 290,000 compounds, 0.27% hits; AID 2563;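 active means fall in fluorescence gain of 50% or more versus controls, with final raw signal at or below 3038400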
Exocytosis inh: blocks lytic granule exocytosis; TALL-104 LAMP-1 surface exposure, flow cytometry; cells stimulated with thapsigargin and PMA; inhibition, % at 10 µM; 360,000 compounds, 0.66% hits;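 active means inhibition above about 55%, limit read from the data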
ABHD5-PLIN5 inh: inhibitors of human ABHD5-perilipin-5 interaction | 360,000 compounds, 0.78% hits | inhibition, % at 4 µM | Split G. princeps luciferase complementation, luminescence, 4 h;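 active means inhibition above the mean inhibition across every tested compound plus 3 SD, cut at about 22% in these data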
M18AAP inhibitor: PfM18AAP enzyme inhibition; recombinant PfM18AAP, H-Glu-NHMec fluorogenic cleavage; inhibition, % at 7.35 µM; 290,000 compounds, 1.2% hits; AID 1822;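 active means inhibition above the campaign mean inhibition over all tested compounds plus 3 SD, cut at about 28% in these data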
Platelet DG rel: modulates dense granule release in human platelets. human platelet-rich plasma, SFLLRN dense granule ATP release, luminescence. AID 1663. inhibition, %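 (compounds screened at 7.5 µM in platelet-rich plasma)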. 300,000 compounds, 0.22% hits;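 active means mean replicate score, as percent of positive control, at or above 50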
ABHD5 PLIN5 conf: ABHD5-PLIN5 interaction inhibition, confirmed; shares compounds with ABHD5-PLIN5 inh; biochemical ABHD5-PLIN5 interaction, luminescence; inhibition, % at 4 µM; 2,200 compounds, 67% hits; AID 651612; in the data active means inhibition above about 23%
HNF4 counter: HNF4 split-luciferase signal hit, counter-screen; shares compounds with ABHD5-PLIN5 inh; HNF4 dimerization, luminescence, biochemical; inhibition, % at 4 µM; 2,200 compounds, 77% hits; AID 651674;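 active means mean inhibition across replicate wells exceeding the computed hit threshold, cut at about 13% in these data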;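 further: light from luciferase halves that rejoin when HNF4 fusion proteins dimerize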
Target sequence (P41235 whole entry, looked up, the tested form may be a part): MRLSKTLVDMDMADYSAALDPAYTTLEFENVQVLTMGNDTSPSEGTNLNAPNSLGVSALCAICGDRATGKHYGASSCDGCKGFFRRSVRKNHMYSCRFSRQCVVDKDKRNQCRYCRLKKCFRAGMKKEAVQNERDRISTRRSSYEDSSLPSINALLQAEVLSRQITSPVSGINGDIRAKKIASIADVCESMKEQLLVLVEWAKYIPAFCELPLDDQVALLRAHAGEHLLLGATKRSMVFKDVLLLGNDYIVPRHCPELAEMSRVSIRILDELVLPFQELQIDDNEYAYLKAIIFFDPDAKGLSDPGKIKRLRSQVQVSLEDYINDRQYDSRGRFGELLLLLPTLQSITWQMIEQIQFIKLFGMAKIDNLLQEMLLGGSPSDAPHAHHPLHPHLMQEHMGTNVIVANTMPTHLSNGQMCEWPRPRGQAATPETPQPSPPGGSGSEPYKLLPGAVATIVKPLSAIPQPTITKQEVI
Large screens that a line does not name were inactive (follow-up assays come after a bar, where shown).

CC12CCC(=O)N1C(C(=O)OCC(=O)Nc1ccc(S(N)(=O)=O)cc1)CS2 (stereo not given)	none
CCC(=O)OCCNc1cc(Sc2nc3ccccc3[nH]2)c2nonc2c1[N+](=O)[O-]	ABHD5-PLIN5 inh 42.7 (no result: Rce1 inh, Platelet DG rel) | ABHD5 PLIN5 conf 63.2 | HNF4 counter 111.2
COc1cccc(C2CC(c3ccccc3Cl)Nc3nc(N)nn32)c1 (stereo not given)	ABHD5-PLIN5 inh 23.5 | ABHD5 PLIN5 conf inactive | HNF4 counter inactive
COc1ccc(CCNC(=O)c2cc3c(=O)n4ccccc4nc3n(CCCN3CCOCC3)c2=N)cc1	none
O=S(=O)(c1ccc(F)cc1)N1CN(Cc2ccco2)c2nc3ccccc3nc21	ABHD5-PLIN5 inh 23.5 | ABHD5 PLIN5 conf 28.0 | HNF4 counter 23.1
CCOC(=O)CNc1nnc(SCC(=O)OCC)[nH]c1=O	ABHD5-PLIN5 inh 25.6 | ABHD5 PLIN5 conf 41.1 | HNF4 counter 83.0
CCOC(=O)c1nc(S(C)(=O)=O)ncc1Cl	ABHD5-PLIN5 inh 54.7 | ABHD5 PLIN5 conf 56.1 | HNF4 counter 90.2
CCOC(=O)N1CCN(Cc2c(O)ccc3ccccc23)CC1	ABHD5-PLIN5 inh 27.5 | ABHD5 PLIN5 conf 51.3 | HNF4 counter 89.5
O=C(NCc1ccco1)c1cccs1	none
O=c1c2cc(N3CCOCC3)ccc2[nH]c(=S)n1Cc1ccco1	ABHD5-PLIN5 inh 25.3 (no result: M18AAP inhibitor) | ABHD5 PLIN5 conf 43.3 | HNF4 counter 77.3
CCOC(=O)C1=C(C)N=C2SC(C)C(=O)N2C1c1ccccc1 (stereo not given)	none
CCOC(=O)c1ccc(N=c2sc(C(=O)OC)cc(=O)n2CCCN2CCOCC2)cc1	ABHD5-PLIN5 inh 42.4 | ABHD5 PLIN5 conf 45.3 | HNF4 counter 42.3
CCCS(=O)(=O)c1nc(S(=O)(=O)c2ccc(C)cc2)c(NCCCn2ccnc2)s1	none
Fc1ccccc1NC(=S)NCc1ccc2c(c1)OCO2	none
CC(O)CNCCCOc1ccc(Cl)cc1C(C)(C)C (stereo not given)	ABHD5-PLIN5 inh 29.3 | ABHD5 PLIN5 conf inactive | HNF4 counter inactive
N#Cc1ccc(/C=N/NC(=S)Nc2ccc(S(=O)(=O)N3CCOCC3)cc2)cc1	none
COc1ccc(C(=O)OCC(=O)N2CCN(S(=O)(=O)c3ccc(C)cc3)CC2)cc1[N+](=O)[O-]	ABHD5-PLIN5 inh 85.7 (no result: Rce1 inh, M18AAP inhibitor, Platelet DG rel) | ABHD5 PLIN5 conf inactive | HNF4 counter inactive
CCc1ccc[n+](-c2[nH]c(=O)sc2/C=N/N=C(\[O-])c2ccncc2)c1	none
COc1ccccc1-c1cc(C(F)(F)F)nc(S(=O)(=O)CCCC(=O)Nc2cccnc2Cl)n1	ABHD5-PLIN5 inh 31.6 (no result: Rce1 inh, Platelet DG rel) | ABHD5 PLIN5 conf 51.0 | HNF4 counter 68.7
COCCCN1CN(S(=O)(=O)c2ccc(C)cc2C)c2nc3ccccc3nc21	ABHD5-PLIN5 inh 27.8 | ABHD5 PLIN5 conf inactive | HNF4 counter 14.8
CN(C)CCOCCOc1ccc(Cl)cc1C(C)(C)C	ABHD5-PLIN5 inh 23.1 | ABHD5 PLIN5 conf inactive | HNF4 counter inactive
Cc1c(C(=O)N2CCCCC2)c(S(=O)(=O)N(C)Cc2ccco2)c(C)n1C	none
Cc1cc(Nc2cccc([N+](=O)[O-])c2)c2ccccc2n1	none
O=C1c2ccccc2NC(c2ccc(-c3ccc(F)cc3)o2)N1O (stereo not given)	ABHD5-PLIN5 inh 38.1 (no result: Rce1 inh, M18AAP inhibitor, Platelet DG rel) | ABHD5 PLIN5 conf inactive | HNF4 counter 13.0
Cc1cc(C)c(C#N)c(Nc2ccccc2Cl)n1	none (no result: Rce1 inh)
CCOc1cc(/C=N/Nc2nn3cnnc3c3ccccc23)ccc1O	none
Cc1cc(OCC(=O)NNC(=S)NC(=O)c2ccc(Br)o2)ccc1Cl	none (no result: Platelet DG rel)
Cc1cc(C)n(-c2ccc(F)cc2)c(=O)c1C#N	none
O=C(Cn1cc(COc2c(F)c(F)cc(F)c2F)nn1)c1ccc(O)cc1	ABHD5-PLIN5 inh 30.9 (no result: Rce1 inh, M18AAP inhibitor, Platelet DG rel) | ABHD5 PLIN5 conf 45.1 | HNF4 counter 34.6
C[C@@H]1CC=C[C@H]2[C@H]1C(=O)N(Cc1ccccc1)[C@H]2c1ccoc1	none (no result: M18AAP inhibitor)
COCCn1c(SCC#N)nnc1-c1ccccc1O	ABHD5-PLIN5 inh 57.0 | ABHD5 PLIN5 conf inactive | HNF4 counter inactive
CC1=CC2C(C(O)CC3(C)C2CC(C)C32OCOC23COCO3)C2(C)C/C(=C\O)C(=O)C=C12 (stereo not given)	Exocytosis inh 72.2, ABHD5-PLIN5 inh 32.3 (no result: Rce1 inh, M18AAP inhibitor, Platelet DG rel) | ABHD5 PLIN5 conf 42.2 | HNF4 counter inactive
Cc1ccc(Cl)c(NC(=O)COC(=O)CNS(=O)(=O)/C=C/c2ccccc2)c1Cl	ABHD5-PLIN5 inh 44.1 | ABHD5 PLIN5 conf inactive | HNF4 counter inactive
O=C1C=C(NCc2ccccc2)CCC1	none

High-throughput results (PubChem)
